Compound activity: PubChem, several laboratories
CRFBP-R2 block = blocks CRF-induced signaling of the CRF-BP/CRF-R2 complex | inhibition, % at 11.8 µM | AID 588475 | 350,000 tested, 0.59% active | HEK293 CRF-R2/CRF-BP, CRF-induced calcium fluorescence;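 active = inhibition of the ligand-induced calcium signal above about 50% at the single tested concentration, limit read from the data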
Cardiac RTF inh = cardiac RTF calcium desensitization. IANBD-labeled cardiac RTF, Ca2+ fluorescence. inhibition, % at 7.15 µM. 340,000 tested, 0.12% active. AID 493244;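 active = inhibition above the mean inhibition of all tested compounds plus 3 SD, cut at about 17% in these data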;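 note: assay run at fixed EC70 calcium of 1.6 mM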
IDE cell inh = inhibitors of human insulin-degrading enzyme in cells; P14735; HEK cells, FAbetaB cleavage, fluorescence polarization; inhibition, % at 5.59 µM; 320,000 tested, 0.41% active; AID 434962;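 active = percent inhibition above the average of all tested compounds plus 3 SD, set per screening campaign, cut at about 16% in these data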;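 note: IDE supplied by intact live HEK cells; FP after avidin binding of uncleaved biotin substrate so inhibition keeps polarization high; 0% = DMSO wells and 100% = 60 µM reference IDE inhibitor Ii1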
Target sequence (P14735 whole entry, looked up): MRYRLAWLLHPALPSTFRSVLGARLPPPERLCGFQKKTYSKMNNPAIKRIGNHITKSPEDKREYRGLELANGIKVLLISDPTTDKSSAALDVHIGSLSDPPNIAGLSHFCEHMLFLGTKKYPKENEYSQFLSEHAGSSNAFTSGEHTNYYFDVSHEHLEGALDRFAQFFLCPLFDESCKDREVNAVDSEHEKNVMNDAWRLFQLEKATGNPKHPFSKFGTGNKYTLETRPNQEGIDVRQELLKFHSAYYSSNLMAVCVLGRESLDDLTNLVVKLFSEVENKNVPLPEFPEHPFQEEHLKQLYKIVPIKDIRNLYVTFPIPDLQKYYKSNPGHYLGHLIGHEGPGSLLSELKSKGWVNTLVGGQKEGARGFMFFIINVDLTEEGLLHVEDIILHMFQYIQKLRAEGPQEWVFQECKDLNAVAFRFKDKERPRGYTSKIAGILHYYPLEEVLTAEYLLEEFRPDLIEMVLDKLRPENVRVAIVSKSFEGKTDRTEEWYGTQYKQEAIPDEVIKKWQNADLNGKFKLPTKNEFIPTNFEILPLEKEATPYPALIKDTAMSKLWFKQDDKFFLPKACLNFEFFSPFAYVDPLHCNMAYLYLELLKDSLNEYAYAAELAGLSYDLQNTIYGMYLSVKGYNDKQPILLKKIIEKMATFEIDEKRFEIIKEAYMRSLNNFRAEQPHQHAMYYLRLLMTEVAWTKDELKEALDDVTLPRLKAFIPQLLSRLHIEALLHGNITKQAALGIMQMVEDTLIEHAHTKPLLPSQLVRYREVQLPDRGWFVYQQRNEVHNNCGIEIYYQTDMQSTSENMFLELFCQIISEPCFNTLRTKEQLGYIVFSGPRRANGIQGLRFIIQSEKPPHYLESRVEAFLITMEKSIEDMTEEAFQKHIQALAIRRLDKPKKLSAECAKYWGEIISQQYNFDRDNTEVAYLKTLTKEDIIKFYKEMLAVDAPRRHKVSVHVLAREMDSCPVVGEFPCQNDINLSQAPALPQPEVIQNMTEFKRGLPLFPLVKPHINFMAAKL
CRFBP-R2 agonist = CRF-BP/CRF-R2 complex agonism; HEK293 CRF-R2/CRF-BP, calcium dye fluorescence (FLIPR); percent of saturating CRF peptide response; activation, % at 13.2 µM; 350,000 tested, 0.46% active; AID 588473;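 active = activation of at least 50%, plus an integration ratio under a set limit after plate pattern correction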;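 note: plate controls were neutral control wells without compound for no effect and CRF at EC100 for full effect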
RTF Ca sens act = cardiac RTF calcium sensitization. P19429+P45379. IANBD-labeled TnC RTF fluorescence at EC20 calcium; 0% EC20 calcium, 100% full calcium. activation, % at 7.2 µM. 340,000 tested, 0.24% active. AID 493008;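 active = activation above the mean over all tested compounds plus 3 SD, cut at about 30% in these data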;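 note: rise in fluorescence read as greater calcium sensitivity of cardiac thin filaments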
IDE act = boosts human insulin-degrading enzyme activity in HEK cells. P14735. FAbeta-B cleavage, fluorescence polarization; 0% vehicle, 100% cell-free pure enzyme wells. activation, % at 5.96 µM. 340,000 tested, 0.073% active;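 active = activation above the mean of all tested compounds plus 3 SD, set per screening campaign, cut at about 17% in these data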
Numbers without * were called inactive; . = no result shown. Most compounds without a hit are left out; they make up all but 1.5% or so of the library.

SMILES	CRFBP-R2 block	Cardiac RTF inh	IDE cell inh	CRFBP-R2 agonist	RTF Ca sens act	IDE act
O=C(COC(=O)c1cc(S(=O)(=O)N2CCOCC2)ccc1O)Nc1ccc2c(c1)OCO2	3	-11	-6	1	-6	2
NC(=O)c1ccc2nc(-c3ccccc3)c(-c3ccccc3)nc2c1	52*	4	5	-1	0	3
CC(C)(C)c1nc(NCCO)c2nnn(Cc3ccccc3)c2n1	-13	-8	6	0	-2	-1
Cc1ccc(S(=O)(=O)Oc2ccc(C(c3c(C)[nH][nH]c3=O)c3c(C)[nH][nH]c3=O)cc2)cc1	-160	3	0	126*	-8	2
CN(CC(=O)Nc1ccccc1Cl)CC(=O)Nc1cccc2ccccc12	5	-6	1	0	5	2
COc1ccc(S(=O)(=O)NC2CC(C)(C)NC(C)(C)C2)c2ccccc12	-3	-3	2	2	-2	6
CCCOc1ccc(/C=N/NC(=O)CN2CCCCC2)cc1	-2	-9	7	0	-3	-1
O=C(CCc1nnc(C2(c3ccc(Cl)cc3)CCC2)o1)N1CCCC(O)C1 (centres undefined)	5	1	-3	0	2	1
Cc1cc(C)c(OCC(=O)Nc2ccccc2N2CCOCC2)c(C)c1	-72	-4	-3	53*	1	8
C=CCN1C(=O)/C(=C\c2cccc(OC(=O)c3ccco3)c2)SC1=S	0	-12	4	1	-10	1
CCOC(=O)C(Sc1nnc(-c2ccncc2)o1)C(C)=O (centres undefined)	94*	0	4	-3	3	-2
Cc1noc(NS(=O)(=O)c2ccc(N/C=C\C(=O)c3cccc4ccccc34)cc2)c1C	56*	6	8	-4	-4	4
O=C(Nc1nnc(-c2ccc(Cl)cc2)o1)c1nc2ccccc2s1	-121	-13	1	187*	4	4
Cc1nnsc1NC(=O)OCc1ccc(Cl)cc1Cl	12	5	-3	4	0	0
Nc1nc(-c2ccccc2)c(N=Nc2cccc3ccccc23)s1	23	-8	-2	3	-2	3
C[n+]1c(/C=C/c2ccc(O)cc2)ccc2ccccc21	-8	-3	2	6	-4	-2
CSc1c(C#N)sc(=S)n1-c1ccc(C)cc1	56*	-5	1	2	7	0
COc1ccc(-c2cc(C(=O)NC(C)c3ccccn3)c3ccccc3n2)cc1OC (centres undefined)	1	-1	0	0	5	1
CN(Cc1c(F)cccc1Cl)C(=O)c1ccc(NS(=O)(=O)c2ccc3[nH]c(=O)[nH]c3c2)cc1	-5	-6	2	0	-13	6
CCc1ccc(S(=O)(=O)NCc2csc(C)n2)cc1	6	-3	.	-2	1	0
C=CCn1c(SCc2c(C)noc2C)nc2sc(C)c(C)c2c1=O	74*	-1	1	-5	8	-4
Cc1cccc(NC(=O)Cc2ccc(NC3=NC4CS(=O)(=O)CC4S3)cc2)c1 (centres undefined)	60*	-5	11	-2	4	-19
Cc1cccc(C)c1N1CCN(CCn2c(=S)[nH]c3ccccc3c2=O)CC1	7	0	.	-1	-1	1
CCOC(=O)C1=C(COC(=O)CC(C)c2ccccc2)NC(=O)NC1C (centres undefined)	1	-10	-2	0	-1	6
CC(=O)Nc1ccc(/C=N/N2C(=O)NC(C)(c3ccc(OC(F)F)cc3)C2=O)cc1 (centres undefined)	-91	1	1	130*	0	12
SMILES	CRFBP-R2 block	Cardiac RTF inh	IDE cell inh	CRFBP-R2 agonist	RTF Ca sens act	IDE act
Clc1ccccc1CSc1cnnc2ccccc12	-5	0	.	-2	9	-6
C#CCN1c2ccccc2Sc2cccnc21	-1	-40	-9	0	30*	3
CC1CNC(=S)N(c2ccccc2)C1=O (centres undefined)	-37	-5	.	1	-5	3
Cc1cc(C)c(C)c(S(=O)(=O)N2CCC(C(=O)NCCCN3CCCC3=O)CC2)c1C	8	-6	6	-1	4	-7
CC1CC(C)CN(C(=O)CSc2nc(Cc3cccs3)nc3ccccc23)C1 (centres undefined)	154*	-10	-3	-1	8	7
Cc1nc2ccc(NS(=O)(=O)c3ccc(C)c(C)c3)cc2s1	78*	-22	1	-3	6	-2
CCCN1C(=O)c2cccc3c(N4CCCCC4)ccc(c23)C1=O	-241	-72	10	206*	75*	-49
Clc1ccc(-n2cc(COCc3ccccc3)nn2)cc1	63*	13	-2	-4	2	12
CCN1/C(=C\C=C2\C(=O)N(c3ccccc3)C(=S)N2C)Sc2ccccc21	-11	-6	.	-2	7	1
Cc1cc(NC(=O)Cc2cc(F)cc(F)c2)no1	-1	-9	-3	-1	3	5
COc1ccc(-c2csc(NC(=O)c3ccccc3NS(=O)(=O)c3ccc(F)c(F)c3)n2)cc1	84*	-8	-5	43	-1	2
N#C/C(=C\c1ccc([N+](=O)[O-])o1)c1nc2ccccc2[nH]1	-81	.	9	66*	.	.
O=C(NCC1COCCO1)c1cc(COc2c(F)cccc2F)on1 (centres undefined)	-1	1	-3	-2	-2	6
CC(C)(C)c1ccc(SCCc2cccnc2)cc1	71*	0	5	0	8	3
CCCc1cc(=O)[nH]c(SCC(=O)N(CCC#N)c2ccc3c(c2)OCCO3)n1	98*	-2	.	-1	-3	1
Cc1ccc(CNC(=O)CN2CCN(c3ccc(F)cc3)CC2)cc1	2	-1	5	0	1	-1
Cc1nn2c(=O)[nH]cnc2c1Cl	-4	.	.	-3	.	.
COC(=O)c1cc2c(=O)c3ccccc3oc2nc1C	11	-2	.	0	0	-1
O=C(c1ccc([N+](=O)[O-])cc1)N(Cc1ccc(Cl)cc1Cl)N1C(=O)CCCC1=O	-103	-5	-1	53*	3	-4
Cc1ccc(S(=O)(=O)Nc2ccccc2C(=O)Nc2nc(-c3ccc(F)cc3)cs2)cc1	77*	-4	-3	22	-11	3
NC(=O)NC(=O)COC(=O)c1cccc(NS(=O)(=O)/C=C/c2ccccc2)c1	-1	-4	0	0	38*	-4
